Assay results reported in the supplement of paper PMC11417369.
Over roughly 25,000 sequences, “ln(normalized median fluorescence intensity)” has its median near 9.7; the highest 2% begin near 11. The list comes from a sample in which the highest values are over-represented; it also holds similar and randomly drawn sequences.

System: PfAP2-HC AP2 domain (GST-tagged)
Assay: gcPBM binding intensity (ln(normalized median fluorescence intensity)); higher = stronger DNA binding
In short: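 Each value is the highest Masliner-normalised natural-log median intensity across replicate spots of either orientation of a probe. The probes were primer-extended double-stranded 36-bp intergenic genomic sequences on an Agilent 4 × 180k array, alongside negative controls, exposed for 1 h to GST-tagged P. falciparum DNA-binding domains expressed in E. coli. Bound protein was picked up with Alexa488 anti-GST antibody and scanned at 488 nm.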

Row | Sequence | gcPBM binding intensity (ln)
1 | TACAGATACGGACACACACACACACCCAGACAAAAA [CACACA_site4432] | 11
2 | GACATATTCCCCCCCACACACACACCCACATACATA [CACACA_site2302] | 11.1
3 | ATATGTCACTTGTATACACACATATAGATTTCAATC [CACACA_site7519] | 9.94
4 | TATATTATTTATAGTAGTACATAAAATATAAATATT [XGTACX_site4417] | 9.48
5 | TTATATATTTTTATGTGTACTTATATATATATATAT [XGTACX_site6211] | 9.77
6 | ATATTTTTTTCATAGACACACACAATATATCTGTTT [CACACA_site8993] | 10.1
7 | AAAGGTGTATTTAATACACACGTGTCATTAAAATTG [CACACA_site4508] | 9.71
8 | TATACAGATATATATACACACATATATATAAATACA [CACACA_site4383] | 9.97
9 | TATATGTTAATTTTTTTTTTTTTTTTTTTTTTTATA [CACACA_negctrl_site62] | 9.26
10 | ATAATATAACAATACGCACACGTATACAAAAAAAAA [CACACA_site5703] | 9.99
11 | CTCAACATATACGTAACACACATATAAATATAAATA [CACACA_site7749] | 9.89
12 | TATAAAAATAAGCACACACACAAATATAGATTTATT [CACACA_site6558] | 11.3
13 | TGGTATATACGACACACACACATATGTATAAATATA [CACACA_site6561] | 10.9
14 | TTTAATTTATATTTTGTGCACATCTTATTATATATA [GTGCAC_site9630] | 9.88
15 | AACAAACACGGACACACACACACACTAGAATGATTA [CACACA_site5364] | 10.7
16 | AATAAGTATACACATACACACACACCCAAAAAAAAA [CACACA_site8034] | 11
17 | TCTTTTAAACAGTACACACACACATATATATATATA [CACACA_site924] | 10.7
18 | TTAAGTCCGTTAACAGTGCATTTTTTCTTTTATGTA [GTGCAC_site9867] | 9.58
19 | CATACATAGATATATACACACATACCTATAAATACA [CACACA_site6513] | 10.2

Row | Sequence | gcPBM binding intensity (ln)
20 | TATACCTATAGACACACACACATATAGATTTATATA [CACACA_site7124] | 11.1
21 | CACAAACAAAGACACACACACACACGCACAAAAATG [CACACA_site7193] | 10.7
22 | GATGATTATATATATACGCACACTTTTTTTTTTTTT [CACACA_site2652] | 9.94
23 | CAAAAGAAGGTAAACACACACACACGCATACAAAAA [CACACA_site7724] | 10.4
24 | TTGGCATACAGACACACACACACACGCCCACATATA [CACACA_site6425] | 10.7
25 | TATTAAATTATATAGACACACATTATATATATATAT [CACACA_site4345] | 9.78
26 | TACTTACCAAAATACACACACACACTAGATATATAA [CACACA_site5096] | 11.3
27 | ATAAAGAAATAAAGTTGTACATTATATATATATATA [XGTACX_site7729] | 9.61
28 | TGAACACAGACAAATACACACAAAAAAAATAAATAA [CACACA_site4298] | 10
29 | CAGAAATAGAGATACACACACACATATATTTATGTA [CACACA_site3968] | 11.3
30 | AACTTTGGCAAACACACACACACACCCACACCCACA [CACACA_site588] | 10.5
31 | TATTTATTTATTTATGCATGCATGAATAATTTTTAC [TGCATGCA_site31] | 9.62
32 | AAAAAAAAAAAAAAAACACACACATATATATATATA [CACACA_site8571] | 9.9
33 | ATATATCTATATGTGTGTACATATAAGTATTTATAT [XGTACX_site5333] | 9.87
34 | TGCATATACTCAAGCACACATATATATATATATATA [CACACA_site4733] | 9.71
35 | TTCTAATATATGCATACACACAAATGTGAATATACA [CACACA_site2142] | 9.83
36 | AATATATAGAGAGATATGCACACTGTATGAATGCAC [CACACA_site2677] | 9.78
37 | AATAACCACCAACACACACACATATATATATATATA [CACACA_site3540] | 10.2
38 | ATTTTTATTAGTTATTGTACTTATTATTTATTAATT [XGTACX_site2568] | 9.78

Row | Sequence | gcPBM binding intensity (ln)
39 | CACACGCACGGACACACACACATATAAAATCTATAT [CACACA_site6428] | 11.1
40 | ATAAATAAATAAATAAATAAATAAATAAATATATAT [CACACA_negctrl_site1728] | 9.74
41 | TACAAAATGGGGAACACACACATATATATATATATA [CACACA_site3844] | 9.99
42 | TAAATAAAAAGACACACACACATATTTATATTTATA [CACACA_site7135] | 10.4
43 | GTATCAAAAGAATACACACACACATACAGATATATA [CACACA_site5975] | 11.2
44 | TAAATATATAAATACACACACACCAAAGCAATAGAT [CACACA_site5605] | 10.5
45 | AATATAAATAAAAACACACACACACCCATATATATA [CACACA_site2267] | 11.3
46 | GTATCAAAAGAATACACACACACATACCTATAAATA [CACACA_site7737] | 10.8
47 | AAAGTTACATTCGACACACACATAACAACTAAATAA [CACACA_site3419] | 10.1
48 | AAAAAGAAAAAACTTACACACATATATACAGACATG [CACACA_site550] | 10
49 | CATAAAAATTGAAGCACACACACAAAAGAAATACAA [CACACA_site1112] | 10.7
50 | TACATACACGGACACACACACATATATATATATATA [CACACA_site5883] | 10.7
51 | AAAAAAAAACAAAAAAGTACAAAATAAAAATACGTT [XGTACX_site4566] | 9.75
52 | AAATTATAATATAATACACACATAAAAAAAAAAAAA [CACACA_site7] | 9.79
53 | TAGAAGCATGGACACACACACATACATACCCATACA [CACACA_site4916] | 11.2
54 | TAAGTATACTCATACACACACACACTAGAAAAAAAA [CACACA_site4397] | 10.4
55 | ATATATATATATATAACACACGCAAAAAAATTAAAT [CACACA_site8395] | 10.1
56 | CAATTTTACTCATAAACACACATATAGATGTTATTA [CACACA_site7474] | 9.6
57 | AAAAAAAAGAAAAACACACACATATATATATAGAAT [CACACA_site1006] | 11.3
